Assay outcomes from PubChem.
In the library only some 3.4% were active in any assay of this set; here they are far more common.
GPR151 ag – human GPR151 activation. activation, % at 11.2 µM. PathHunter beta-arrestin GPR151 cells, luminescence. 650,000 tested, 1% active. Q8TDV0; in the data active means activation above about 4.9%
TEAD-YAP inh – TEAD-YAP interaction inhibition. HEK-TIYL cells, TEAD-Gal4/YAP UAS-luciferase luminescence. inhibition, % at 9.12 µM. 640,000 tested, 1.4% active; in the data active means inhibition above about 32%
MITF inh – inhibitors of human MITF; O75030; AlphaScreen MITF homodimerization, bead proximity signal; inhibition, % at 2.6 µM; 650,000 tested, 0.91% active; AID 1259374; in the data active means inhibition above about 50%
Target sequence (O75030 whole entry, looked up): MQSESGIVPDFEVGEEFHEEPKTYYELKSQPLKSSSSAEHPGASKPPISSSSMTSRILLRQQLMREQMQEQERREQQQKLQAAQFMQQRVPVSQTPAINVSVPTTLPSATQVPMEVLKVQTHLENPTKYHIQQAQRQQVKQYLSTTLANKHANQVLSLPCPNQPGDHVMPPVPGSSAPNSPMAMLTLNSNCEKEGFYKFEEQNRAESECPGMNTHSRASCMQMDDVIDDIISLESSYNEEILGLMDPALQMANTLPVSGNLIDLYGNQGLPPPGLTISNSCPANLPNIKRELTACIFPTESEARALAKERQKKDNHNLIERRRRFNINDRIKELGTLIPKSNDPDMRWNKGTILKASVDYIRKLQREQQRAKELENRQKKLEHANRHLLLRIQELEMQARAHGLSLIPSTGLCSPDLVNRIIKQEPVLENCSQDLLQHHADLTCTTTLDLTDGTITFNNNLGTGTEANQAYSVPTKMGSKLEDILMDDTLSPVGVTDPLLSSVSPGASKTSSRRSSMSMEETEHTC
FBW7 act – human FBW7 E3 ligase activation, primary screen | Q969H0 | AlphaScreen FBW7–phospho-cyclin E peptide binding, activator screen | normalized activity (activation), % at 26.1 µM | 650,000 tested, 0.13% active | AID 1259310; in the data active means normalized activity above about 1.9%;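 further: purified mutant Fbw7 with reduced substrate affinity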
MITF confirm – human MITF inhibition, confirmation | shares compounds with MITF inh | AlphaScreen MITF homodimerization, biotin/His-MITF beads | inhibition, % at 2.6 µM | 4,700 tested, 16% active;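 active means inhibition above a cutoff derived from the DMSO control wells, cut at about 28% in these data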;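 further: inhibitors lower the bead chemiluminescence by keeping MITF from dimerizing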
AlphaScreen DR – AlphaScreen optical interference, dose response counter-screen. shares compounds with MITF inh. AlphaScreen optical interference counterscreen, cell-free. IC50, µM. 480 tested, 6% active; call rule not given here
AlphaScreen intf2 – optically interferes with AlphaScreen signal. 4,700 tested, 7.6% active. inhibition, % at 2.6 µM. shares compounds with MITF inh. LysRS AlphaScreen counterscreen, signal interference, triplicate;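 active means inhibition above a cutoff derived from the DMSO control wells, cut at about 30% in these data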
Numbers stand for hits; . = inactive; / = not tested or not shown.

SMILES | GPR151 ag | TEAD-YAP inh | MITF inh | FBW7 act | MITF confirm | AlphaScreen intf2 | others
c1ccc(CNc2nc(-c3ccccn3)nnc2-c2ccccc2)cc1 | . | . | 106 | . | 101 | 100
COc1ccc(N2CCN(c3cc(Nc4cccc(F)c4)c4c5c(onc35)-c3ccccc3C4=O)CC2)cc1 | . | . | . | . | / | /
COc1ccc(S(=O)(=O)N2CCN(c3ccc(C)cc3)CC2)cc1C | . | . | . | . | / | /
COC(=O)c1ccc(C2C3(C#N)C(N)=NC(OC)(OC)C23C#N)cc1 (stereo not drawn) | . | . | . | . | / | /
Cc1ccc(CN2CCNC(=O)C2CC(=O)N(C)Cc2ccsc2)o1 (stereo not drawn) | . | . | . | . | / | /
COc1cc(/C=C2\NC(=S)NC2=O)cc(OC)c1O | . | . | . | . | / | /
CN(C)CC(C)(C)CNCC(O)COCc1ccccc1F (stereo not drawn) | . | . | 78 | . | . | .
O=C(CNCc1ccccc1)Nc1ccc(N2CCCC2)cc1 | . | . | . | . | / | /
O=C(c1ccccc1F)N1CCN(Cc2cccnc2)CC1 | . | . | 63.0 | . | . | .
Cc1cccc(NC(=O)Oc2ccc(C(C)(C)c3ccc(OC(=O)Nc4cccc(C)c4)cc3)cc2)c1 | . | . | . | . | / | /
COc1cc2c(cc1OC)CN(CCC(c1ccccc1)c1ccccc1)CC2 | . | . | . | . | / | /
CCOC(=O)C1(c2ccccc2)NC(c2ccc(F)cc2)C2C(=O)N(C)C(=O)C21 (stereo not drawn) | . | . | . | . | / | /
O=C(c1cn(-c2ccccc2)nc1-c1ccc2c(c1)OCCO2)N1CCOCC1 | . | . | 58 | . | . | .
CCN(CC)CCNS(=O)(=O)c1ccc2[nH]cc(C(=O)O)c(=O)c2c1 | . | . | 52 | . | . | .
O=C(O)Cc1ccc(NC(=O)C2CC2)cc1 | . | . | . | . | / | /
Cc1cnccc1NC(=O)c1cccs1 | . | . | . | . | / | /
COc1ccc(NC(=O)c2cc(-c3cccc(O)c3)on2)cc1 | . | . | . | . | / | /
CCOC(=O)C1CCCN(CCc2ccccc2)C1 (stereo not drawn) | . | . | 59 | . | . | .
COc1ccc(-c2csc(NC(=O)c3ccco3)n2)c(OC)c1 | . | . | . | . | / | /
CCN1CCN(C2CCN(Cc3ccc(OC)c(OC)c3OC)CC2)CC1 | . | . | 60.7 | . | . | .
O=C(Cn1cc2c(n1)CCCC2)N1CCN(c2ccccc2)CC1 | . | . | 61 | . | . | .
CN1CCC(N(C)CC(=O)Nc2ccc3c(c2)OC(F)(F)O3)CC1 | . | . | 57 | . | . | .
O=c1[nH]c(CN(CCO)Cc2nc3sccc3c(=O)[nH]2)nc2sccc12 | . | . | 78 | . | 47 | 100
CN1CCN(C(=O)C2CCCN(S(=O)(=O)c3ccccc3[N+](=O)[O-])C2)CC1 (stereo not drawn) | . | . | 82 | . | . | .
CCCNc1nc(N2CCN(Cc3ccc4c(c3)OCO4)CC2)nc2c1ncn2-c1ccsc1 | . | . | . | . | / | /
SMILES | GPR151 ag | TEAD-YAP inh | MITF inh | FBW7 act | MITF confirm | AlphaScreen intf2 | others
O=C(O)c1cc2ncc(-c3n[nH]c(-c4cnc5cc(C(=O)O)nn5c4)c3[N+](=O)[O-])cn2n1 | . | . | 68.4 | . | 57.7 | . | AlphaScreen DR=.
OCCN(CCO)c1ncnc2sc3c(c12)CCCC3 | . | . | 68.5 | . | . | .
COc1ccc(Cl)cc1C(=O)NCC1(c2cccs2)CC1 | . | . | . | . | / | /
CCCCC[C@H]1O[C@H]1C/C=C\C/C=C\C/C=C\CCCC(=O)O | . | / | . | / | / | /
OCCN1CCN(Cc2ccc(Br)s2)CC1 | . | . | 59 | . | . | .
COc1ccc(C(=S)N2CCCCC2)cc1OC(=O)CCc1ccccc1 | . | . | 60.8 | . | . | .
CC(C)CC(=O)N1CCCC(c2nc3c(nnn3Cc3ccccc3Cl)c(=O)[nH]2)C1 (stereo not drawn) | . | . | . | . | / | /
CCOC(=O)C1=C(C)N=c2s/c(=C\c3c(C)[nH]c4ccccc34)c(=O)n2C1c1ccccc1 (stereo not drawn) | . | . | 66.2 | . | . | .
O=C1CCC(CCC(=O)N2CCc3ccccc3C2)(Cc2ccc3c(c2)OCO3)N1 (stereo not drawn) | . | . | . | . | / | /
COc1ccc(NC(=O)C2=C(C)NC(=S)NC2c2cccc3ccccc23)cc1 (stereo not drawn) | . | . | . | . | / | /
CCOC(=O)c1c(NC(=O)CSc2nnc(CNC(=O)c3cccs3)n2-c2ccc(F)cc2)sc2c1CCC2 | . | . | . | . | / | /
O=C1N[C@H](CO)C(=O)N2CCN(C(=O)NCc3ccccc3)C[C@H]12 | . | . | 81 | . | 75 | . | AlphaScreen DR=.
O=C(CN1Cc2ccccc2OC(c2ccccc2F)C1)N1CCN(c2ccccn2)CC1 (stereo not drawn) | . | . | . | . | / | /
Cc1ccc(S(=O)(=O)n2nc(C(F)(F)F)c3cnccc32)cc1 | . | . | . | . | / | /
CCc1nnc(NC(=O)c2sc3nc(-c4ccccc4)cc(C(F)(F)F)c3c2N)s1 | . | . | . | . | / | /
CCCCC(=O)c1ccc(-c2ccccc2)cc1 | . | . | . | . | / | /
Cn1c(SCc2cc(=O)oc3cc(O)c(O)cc23)nc2ccccc21 | . | . | . | . | / | /
O=S(=O)(c1ccccc1)N1CCN(C2CCCCCC2)CC1 | . | . | 59 | . | . | .
CCn1c(=O)c2c(nc3n(CC)c(C)cn23)n(C)c1=O | . | . | . | . | / | /
COc1cc(Br)cc(/C=N\NC(=O)c2ccc(Br)cc2)c1O | . | . | . | . | / | /
COc1cccc(CN2C(=O)C(=O)N(C3CCCC3)C2=O)c1 | . | . | . | . | / | /
CCOC(=O)CCCCC(=O)c1[nH]c(=O)[nH]c1CSC(=N)N | . | . | . | . | / | /
CCC(Nc1ncnc2ccccc12)C(=O)O (stereo not drawn) | . | . | . | . | / | /
COc1ccc(-c2cc(-c3ccccc3)nc(SC3CC(=O)N(c4ccc(C)cc4)C3=O)c2C#N)cc1 (stereo not drawn) | . | . | . | . | / | /
O=[N+]([O-])c1cccc(CN2CCC(N3CCN(c4ccccc4)CC3)CC2)c1 | . | . | 74.1 | . | . | .
SMILES | GPR151 ag | TEAD-YAP inh | MITF inh | FBW7 act | MITF confirm | AlphaScreen intf2 | others
c1ccc(N2CCN(C3CCN(Cc4ccncc4)CC3)CC2)cc1 | . | . | 75 | . | . | .
CC(=O)Nc1ccc(Nc2cc(C)nc3c(C)cc(C)cc23)cc1 | . | . | . | . | / | /
CC(=O)CCCC(C)CCCC(C)CCCC(C)C (stereo not drawn) | . | . | . | . | / | /
Cc1cc(Cl)cc(C)c1OCCOCCNC(C)C | . | . | 51 | . | . | .
CCCNc1nc(NCC)nc2c1ncn2C1CCCCC1 | . | . | 69 | . | . | .
CC(C)(C)c1cc(Cl)ccc1OCCOCCN1CCOCC1 | . | . | 64 | . | . | .
CC(=O)Nc1cc(-c2ccc(Cl)cc2)nn1-c1ccccc1 | . | . | 81 | . | . | .
OCCNCCOc1cccc2ccccc12 | . | . | 51 | . | . | .
